Most compounds without a hit are left out; they make up all but 9.2% or so of the library.
FLuc counter – inhibits or activates purified firefly luciferase, miR-21 counter-screen | purified FLuc, Km substrates, luminescence inhibition | Potency, µM (titrated, usually from 57.5 µM), for the others: at the highest dose activity change, negative = inhibition, hits mostly inhibitors | 360,000 compounds, 6.9% hits;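 also: plate controls were vehicle for no effect and reference inhibitor for full effect; nearly all actives have a fitted effect of over 55% in size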
Target sequence (P08659 whole entry, looked up): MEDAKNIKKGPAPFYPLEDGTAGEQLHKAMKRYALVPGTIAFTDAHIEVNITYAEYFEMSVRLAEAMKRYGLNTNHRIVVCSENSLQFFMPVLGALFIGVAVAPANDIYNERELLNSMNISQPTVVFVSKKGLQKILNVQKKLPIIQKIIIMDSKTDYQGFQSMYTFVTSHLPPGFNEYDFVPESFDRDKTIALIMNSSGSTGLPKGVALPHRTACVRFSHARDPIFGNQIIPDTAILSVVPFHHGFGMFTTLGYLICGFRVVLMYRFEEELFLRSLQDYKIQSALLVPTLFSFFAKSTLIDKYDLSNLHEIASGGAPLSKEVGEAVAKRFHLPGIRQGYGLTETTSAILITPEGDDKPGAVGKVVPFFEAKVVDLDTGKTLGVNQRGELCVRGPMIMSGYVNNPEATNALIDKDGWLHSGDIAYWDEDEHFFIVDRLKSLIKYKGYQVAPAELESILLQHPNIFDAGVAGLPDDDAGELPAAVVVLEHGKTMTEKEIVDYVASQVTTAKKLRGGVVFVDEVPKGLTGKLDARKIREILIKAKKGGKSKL
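Biochemical qHTS of compounds, final roughly 60 µM downward over six points, against 10 nM purified firefly luciferase using Km concentrations of substrates (10 uM D-luciferin, 10 uM ATP) in Tris acetate pH 7.5 buffer; luminescence output.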
Rab9 prom act – activators of Rab9 promoter. Huh7 Rab9 promoter-luciferase reporter, luminescence, 24 h. Potency, µM (doses to about 9.22 µM), inactives show at the top dose activation, negative = inhibition, most hits filed as activators. 320,000 compounds, 2.8% hits. AID 485297; also: % of control where 0% means no effect; nearly all actives have a fitted effect of over 60% in size
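Luminescence read-out: Huh7 cells stably expressing Rab9-luciferase, treated 24 h with compound at 37 °C, then lysed with luciferase reagent for 10 min at ambient before reading.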
ELG1 repair inh – blocks ELG1-dependent DNA repair in HEK293T cells. HEK293T ELG1-luciferase reporter, luminescence, 16 h; DNA damage induced by 5-fluorouridine. Potency, µM (doses to about 46.1 µM), for the others: top-dose activity change, negative = inhibition, actives largely listed as inhibitors. 330,000 compounds, 2.3% hits; also: % is scaled to controls: 0 for no effect and ±100 for the full control effect; nearly all actives have a fitted effect of over 55% in size
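Cells (2,000 per well) received 5-fluorouridine plus test compound or DMSO and were incubated 16 hr at 37 °C, 5% CO2. Luciferase activity was read by luminescence 30 min after ONE-Glo addition; signal suppression marked inhibition of damage-induced ELG1 function.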
ELG1 genotox – induces genotoxicity in HEK293T cells with luciferase-tagged ELG1. Potency, µM (top dose mostly 46 µM), inactives show at the top dose activity change, positive = activation, actives largely listed as activators. HEK293T ELG1-luciferase reporter, luminescence, 16 h. 330,000 compounds, 1.3% hits; also: % of control where 0% means no effect; nearly all actives have a fitted effect of over 60% in size
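Screening used a luciferase reporter fused to human ELG1 in HEK293T cells. Luminescence was read on a CCD plate imager after 16 hr exposure and 30 min ONE-Glo incubation.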
NPC1 promoter act – NPC1 promoter activation; Huh7 NPC1 promoter luciferase reporter, 24 h; Potency, µM (titrated, usually from 9.22 µM), inactives show at the highest dose activation, usual class: activators; 320,000 compounds, 2.4% hits; also: % of control where 0% means no effect; nearly all actives have a fitted effect of over 60% in size
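Stably transfected Huh7 (NPC1 promoter→luciferase), 1500 cells/well in Opti-MEM + 10% FBS, 2 h settle, then compound 24 h at 37 °C. Luminescence after 10 min with Amplite reagent.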
SMN2 splice enh – increases expression of the SMN2 splice variant. HEK293 SMN2-luciferase splicing reporter, luminescence, 30-36 h. Potency, µM (series often up to 46.1 µM), for inactives: at the highest dose activity change, positive = activation, hits mostly activators. 210,000 compounds, 2.8% hits; also: % of control where 0% means no effect; nearly all actives have a fitted effect of over 55% in size
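HEK293 cells carry an SMN2 […]–luciferase reporter in which exon 7 inclusion puts luciferase in frame. Cells were plated 10-12 h before compound addition, then incubated 30-36 h at 37C. ONE-Glo luminescence was read; sodium butyrate at 4.5 mM final served as control.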
* = called active by the depositor; u = inconclusive; x = no result given. Calls follow the shape of the dose curve; as a rule, active = well fitted curve in the direction sought with a large enough effect; inconclusive = small, poorly fitted or top-dose-only effect, or another doubt; inactive = no such curve, though single readings can be large; an effect the other way counts as inactive or inconclusive. Potency is read from the fitted curve at half-maximal effect.

SMILES	FLuc counter	Rab9 prom act	ELG1 repair inh	ELG1 genotox	NPC1 promoter act	SMN2 splice enh
CC(C)Cn1c(-c2cccs2)nc2ccccc21	-9%	-2%	u	-11%	-2%	5%
Cc1c(NC(=O)Nc2cccc(C(F)(F)F)c2)c(=O)n(-c2ccccc2)n1C	-2%	0%	3%	2%	-2%	x
COc1cccc(Nc2nnc(SCc3nc4ccccc4s3)s2)c1	13µM*	u	u	15%	u	-11%
Cc1c(NC(=O)c2cccc(NC(=O)Cc3ccc(Cl)cc3)c2)c(=O)n(-c2ccccc2)n1C	-5%	-1%	-28%	0%	-1%	x
COc1ccc(C(=O)CN2C(=O)c3ccccc3C2=O)c(OC)c1	15µM*	u	u	u	24%	x
O=C(NCc1ccccc1)c1ccc(OCC2CCCO2)cc1 (centres undefined)	u	-2%	u	0%	2%	2%
CC(C)(C)c1ccc(OC(=O)N2CCOCC2)cc1	15µM*	u	u	u	4%	x
O=C(COC(=O)c1ccccc1)Nc1cccc(S(=O)(=O)N2CCCCC2)c1	2%	1%	15%	3%	-3%	x
CC(C)(C)OC(=O)NCCCCCNC(=O)c1[nH]cnc1C(=O)N[C@@H](CCCCNC(=O)OC(C)(C)C)C(=O)OC(C)(C)C	4%	-6%	u	-15%	-7%	x
O=C(c1ccc2ccccc2c1)N1CCN(Cc2ccccc2)CC1	21µM*	22%	u	8%	u	x
O=C(Cc1ccccc1)NC(=S)Nc1ccc2oc(-c3ccccc3)nc2c1	u	u	u	u	u	11µM*
C/C(=N\NC(=S)Nc1ccccc1C)c1ccc(O)cc1	21µM*	9%	1%	3%	1%	-10%
CC1CCc2sc(C(=O)NN)cc2C1 (centres undefined)	u	7%	u	-4%	5%	x
CCOc1cccc(C(=O)Nc2ccncc2)c1	-14%	-14%	u	-5%	-4%	-11%
N#Cc1ccccc1NC(=O)CSc1nnc(-c2ccccc2)n1-c1ccccc1	1%	2%	u	-29%	4%	-20%
Cc1oc2c(c(C)cc3oc(=O)c(CC(=O)NCc4ccc(F)cc4)c(C)c32)c1C	2%	x	x	x	x	9%
CN1C(=O)C(C)(C)c2cc(S(=O)(=O)N3CCCC3C(=O)NCc3ccc(F)cc3)ccc21 (centres undefined)	6%	2%	2%	0%	0%	x
CCOc1ccc(CCNC(=O)c2cc(C)nn2-c2ccccc2)cc1	-1%	1%	u	-5%	2%	x
COc1c(Cl)ccc(Cl)c1C(=O)NC(=S)N1CCOCC1	0%	0%	9%	-1%	-3%	7%
COc1ccc(-n2cc(CNCc3cccnc3)c(-c3cccc(F)c3)n2)cc1	9.5µM*	-4%	-19%	-6%	1%	x
Cc1ccc(Cl)cc1NC(=O)c1ccc2snnc2c1	-2%	x	x	x	x	-5%
COc1ccc(NC(=O)c2oc3ccccc3c2NC(=O)C2CC2)cc1	u	-1%	-22%	-1%	0%	-12%
Cc1csc(NC(=O)CSc2nnnn2C)n1	u	u	u	u	25%	14µM*
COc1ccc2c(c1)C(=O)[C@H](OC(=O)NCCc1ccc(OC)c(OC)c1)[C@@H](c1ccc(OC)c(Br)c1)O2	x	x	x	x	x	15%
O=C(NCc1ccc2c(c1)OCO2)c1ccc2c(c1)N(Cc1ccccc1F)C(=O)c1ccccc1S2=O (centres undefined)	3%	x	x	x	x	16%
SMILES	FLuc counter	Rab9 prom act	ELG1 repair inh	ELG1 genotox	NPC1 promoter act	SMN2 splice enh
O=c1[nH]c(CSc2ccccn2)nc2c1cnn2-c1ccccc1	u	16%	1%	2%	17%	-4%
CC1C(=O)N2CCCc3cc(NC(=O)C(=O)NCCc4ccccc4)cc1c32 (centres undefined)	1%	-2%	u	u	-7%	x
Cc1nc(N2CCN(S(=O)(=O)c3cccc4nonc34)CC2)c2c3c(sc2n1)CCCC3	-17%	-3%	18µM*	-7%	-1%	12%
COc1ccc(NC(=O)c2c(C)oc3ccc(O)c(CN4CCCC(C)C4)c23)cc1 (centres undefined)	1%	x	x	x	x	-16%
COc1cc(C2C3=C(CC(C)(C)CC3=O)OC(N)=C2[N+](=O)[O-])ccc1O (centres undefined)	-2%	-3%	u	-2%	-1%	x
COc1ccc(OC)c(NC(=O)c2ccc(-c3csc(C)n3)cc2)c1	5.4µM*	25%	u	7%	25%	x
CCOC(=O)c1[nH]c(C)c(C(=O)c2ccc(C)cc2)c1C	u	-10%	u	21µM*	-9%	4%
O=C(COc1ccccc1)Nc1ccc(Cl)cc1Cl	6µM*	2.2µM*	u	u	u	x
CC(=O)Nc1ccc(N=Cc2ccc(OCc3ccccc3)cc2)cc1	24µM*	0%	u	u	-3%	u
Cc1ccc(NC2Sc3ccccc3NC2=O)cc1 (centres undefined)	2.1µM*	1.4µM*	u	u	4µM*	11µM*
CCOc1cc(/C=N/NC(=O)c2cc(C)n(-c3ccc(F)cc3)c2C)ccc1O	u	-4%	u	-2%	-5%	x
Cc1ccc2oc(C(=O)Nc3nc(-c4ccc(F)cc4)ns3)c(C)c2c1	u	x	x	x	x	3%
O=C(NCCC1=CCCCC1)c1ccc(Br)o1	u	25%	u	16µM*	26%	29%
c1ccc(-c2csc(N3CCOCC3)n2)cc1	15µM*	u	u	6.3µM*	u	11µM*
O=C(NCCSCc1ccco1)Nc1cc(Cl)cc(Cl)c1	27µM*	-6%	-20%	-5%	-4%	x
CCOc1ccc2oc(C(=O)NC3CC(C)(C)NC(C)(C)C3)c(C)c2c1	-3%	-3%	u	6%	0%	-4%
Cc1ccc(S(=O)(=O)N2CCCC(C(=O)NCCC(C)C)C2)cc1 (centres undefined)	-1%	-3%	-5%	-2%	-4%	x
O=C(c1ccc2c(=O)n3c(nc2c1)CCCCC3)N1CCN(C(c2ccccc2)c2ccccc2)CC1	0%	0%	23µM*	-16%	1%	-42%
O=C1NC(=O)/C(=C/c2ccc(O)cc2)S1	15µM*	u	u	u	30%	x
CCC1(c2ccc(Cl)cc2)NC(=S)N(c2ccc(C)cc2)N1 (centres undefined)	17µM*	19%	u	u	7%	-55%

Bioassay records (PubChem BioAssay)
